# Test results from PubChem BioAssay (Tox21).
# Calls of active or inactive are those of the source. Entries that show only a call come without a potency. The call rests on the fitted dose curve.
# Molecular target: Gonadotropin-releasing hormone receptor (Homo sapiens) (UniProt P30968)
# Assay: Human gonadotropin-releasing hormone receptor (GnRHR) small molecule agonists, calcium flux assay in GnRHR-HEK293 cells (AID 1920063); further: nearly all actives have a fitted effect of over 35% in size
# Details: calcium flux fluorescence, agonist mode; series mostly up to 57.6 µM
# Source text: National Center for Advancing Translational Sciences [NCATS]
# Division of Preclinical Innovation [DPI]
# U.S. Environmental Protection Agency [EPA]
# National Institutes of Environmental Health Sciences [NIEHS]
# National Toxicology Program [NTP]
# U.S. Food and Drug Administration [FDA]
# Gonadotropin-releasing hormone receptor (GnRHR) is a G-protein-coupled receptor (GPCR) and acts (through phospholipase C) to increase intracellular inositol trisphosphate and then release intracellular calcium stores. Cell-based GnRHR-Hek293 calcium influx assay is using HEK293 cells that have been genetically engineered to express the human GnRHR, which activity can be measured by calcium signaling. A compound/drug can activate (agonist) GnRHR that can be monitored by levels of intracellular calcium.
# GnRHR-HEK293 cells developed by Codex Corp contain human GnRHR reporter gene, which was stably integrated into HEK 293 cells. The compound activation can be detected by fluorescence intensity via calcium flux assay. This cell line has been used to screen the Tox21 10K compound library to identify GnRHR agonists.
# GnRHR-Hek293 cells were dispensed at 1500cells/4uL/well in 1536-well black wall/clear bottom plates using a multidrop dispenser. After the assay plates were incubated at a 37 C/5% CO2 incubator for 18 hours, 4 uL of Calcium Dye Solution was added to each well. The plates were incubated at 37 C for 1 hour. For agonist mode, 23 nL of compounds dissolved in DMSO, positive controls or DMSO only was transferred to the assay plate by a pin tool station. The fluorescence intensity in the plates was measured using FDSS 7000EX kinetic plate reader with a filter set of Ex/Em=480/540 for 3 min at 1 sec intervals. Each test compound was measured at 15 concentrations and in triplicates.
# Potency means the concentration at half of the fitted maximal effect.
# Sequence of Gonadotropin-releasing hormone receptor (Homo sapiens) (P30968 whole entry, looked up): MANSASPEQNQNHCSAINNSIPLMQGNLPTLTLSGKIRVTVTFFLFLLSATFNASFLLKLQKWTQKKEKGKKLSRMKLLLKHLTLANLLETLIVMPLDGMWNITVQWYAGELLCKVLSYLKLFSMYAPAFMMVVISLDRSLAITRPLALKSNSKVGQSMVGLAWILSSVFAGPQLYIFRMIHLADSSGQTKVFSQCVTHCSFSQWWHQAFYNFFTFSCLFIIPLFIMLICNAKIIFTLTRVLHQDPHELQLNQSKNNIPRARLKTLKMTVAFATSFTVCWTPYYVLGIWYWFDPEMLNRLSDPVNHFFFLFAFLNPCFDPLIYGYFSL
row,Compound,Potency
1,CN(C)CCCNCCCN,inactive
2,CC(C#N)(CCC(=O)O)N=NC(C)(C#N)CCC(=O)O (stereo not given),inactive
3,NC(=O)Nc1ccccc1,inactive
4,Cn1ccnc1,inactive
5,CC1=NN(c2ccc(S(=O)(=O)O)cc2)C(=O)C1,inactive
6,NC(=O)NS(=O)(=O)c1ccc(Cl)cc1,inactive
7,Cc1nc(-c2ccc3c(c2)CCN(CCC2CCC(NC(=O)/C=C/c4ccc(F)cc4)CC2)CC3)no1 (stereo not given),inactive
8,Cc1cc(C)cc(N)c1,inactive
9,CC(C)(C)OC(=O)c1cccc(N)c1,inactive
10,COCCOCCOCCOCCOCCO,inactive
11,COc1cc(Cl)ccc1Cl,inactive
12,O=C(O)c1ccccc1-n1cc(C(=O)O)c(=O)c2cc(Nc3c(F)cc(F)cc3Cl)c(Cl)cc21,inactive
13,CC(C)(C)c1cc(Cc2cc(C(C)(C)C)c(O)c(C(C)(C)C)c2)cc(C(C)(C)C)c1O,inactive
14,COc1cc(OC)nc(O[C@H](C(=O)O)C(OC)(c2ccccc2)c2ccccc2)n1,inactive
15,CN(C)c1ccc(C(=N)c2ccc(N(C)C)cc2)cc1,29.7 µM (active)
16,CCN(CC)CCNC(=O)c1ccc(N)cc1,inactive
17,COCc1ccc(COC)cc1,inactive
18,C=C(C)C(=O)OCCC(F)(F)C(F)(F)C(F)(F)C(F)(F)C(F)(F)C(F)(F)F,inactive
19,CCCCc1ccc2cccc(S(=O)(=O)O)c2c1,inactive
20,Cc1ccccc1OCC(O)CO (stereo not given),inactive

row,Compound,Potency
1,CCCCCCS,inactive
2,CCC/C=C/CO,inactive
3,CCC(=O)O[C@@H]1C[C@H]2CC[C@]1(C)C2(C)C,inactive
4,c1coc(CNc2ncnc3nc[nH]c23)c1,inactive
5,C/C=C/C(=O)O,inactive
6,O=S(O)CO,inactive
7,CC(C)CC(O)Cc1ccccc1 (stereo not given),inactive
8,FC(F)(F)c1ccccc1Cl,inactive
9,C=C(C)C(=O)OCCOP(=O)(O)O,inactive
10,CC(C)(C)c1nnc(NS(=O)(=O)c2ccc(N)cc2)s1,inactive
11,OC/C=C/CO,inactive
12,COc1ccc(N)c(OC)c1,inactive
13,CCCCC(CC)COC(=O)CCCCCCCC(=O)OCC(CC)CCCC (stereo not given),inactive
14,C/C=C/C(=O)C1=C(C)C=CCC1(C)C,inactive
15,CCCCCCc1ccc(-c2ccc(C#N)cc2)cc1,inactive
16,Cc1[nH]cnc1-c1ccc(Cl)cc1,inactive
17,CC/C=C\CC1=C(C)CCC1=O,inactive
18,Nc1cccc2c1CN(C1CCC(=O)NC1=O)C2=O (stereo not given),inactive
19,O=C1OC(=O)c2ccccc21,inactive
20,CCOC(OCC)C(=O)c1ccccc1,inactive
